According to PubChem BioAssay (Tox21):
Values joined by “and” are separate entries in the source; they are usually repeats but may differ in a detail not shown here. Equal entries are not always repeated. Results filed as inconclusive are left out. A structure can be active in one record and inactive in another. Active and inactive are the calls of the source. Unless noted, calls come from the whole dose curve; as a rule, active = well fitted curve in the direction sought with a large enough effect in the repeat runs; inconclusive = weak or mixed curves; inactive = no such curve, though single readings can be large; an effect the other way counts as inactive or inconclusive.

Columns and labels:
[1] = qHTS assay to identify small molecule antagonists of the glucocorticoid receptor (GR) signaling pathway - cell viability counter screen (AID 720693); conditions: GR-bla HeLa viability, CellTiter-Glo luminescence, 18 h, with 5 nM dexamethasone present; series mostly up to 58.5 µM; note: nearly all actives have a fitted effect of over 55% in size; note: potency is the fitted concentration of half-maximal effect
[2] = qHTS assay for identifying genotoxic compounds that show differential cytotoxicity against isogenic chicken DT40 cell lines with known DNA damage response pathways - wild type cell line (AID 743012); conditions: DT40 wild type chicken cells viability, CellTiter-Glo, 40 h; series mostly up to 68.4 µM; note: nearly all actives have a fitted effect of over 60% in size; note: potency is the fitted concentration of half-maximal effect
In short: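 Wild-type DT40 cells (300/well) exposed to compounds for 40 hours at 37 C/5% CO2. Viability read by CellTiter-Glo luminescence after 30 min at room temperature.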

[3] = qHTS assay for identifying genotoxic compounds that show differential cytotoxicity against isogenic chicken DT40 cell lines with known DNA damage response pathways - Rev3 mutant cell line (AID 743014); conditions: chicken DT40 Rev3-/- viability, CellTiter-Glo, 40 h; series mostly up to 68.4 µM; note: nearly all actives have a fitted effect of over 55% in size; note: potency is the fitted concentration of half-maximal effect
[4] = qHTS assay for identifying genotoxic compounds that show differential cytotoxicity against isogenic chicken DT40 cell lines with known DNA damage response pathways - Rad54/Ku70 mutant cell line (AID 743015); conditions: DT40 Rad54/Ku70 mutant viability, CellTiter-Glo, 40 h; series mostly up to 66.8 µM; note: nearly all actives have a fitted effect of over 60% in size; note: potency is the fitted concentration of half-maximal effect
[5] = qHTS assay to identify small molecule antagonists of the androgen receptor (AR) signaling pathway - cell viability counter screen (AID 743033; note: nearly all actives have a fitted effect of over 45% in size; note: potency is the fitted concentration of half-maximal effect); conditions: AR-bla HEK293 viability, CellTiter-Glo luminescence, 16 h; series mostly up to 58.5 µM
[6] = qHTS assay to identify small molecule antagonists of the androgen receptor (AR) signaling pathway using the MDA cell line - cell viability counter screen (AID 743041; note: nearly all actives have a fitted effect of over 45% in size; note: potency is the fitted concentration of half-maximal effect); conditions: MDA-kb2 viability, CellTiter-Fluor, 16 h, cells co-treated with R1881 androgen agonist; series mostly up to 70.3 µM
In short: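 Viability counter screen run alongside the AR antagonist reporter: cells seeded 5 h before compound, R1881 added, 16 h incubation at 37C without CO2, fluorescent CellTiter-Fluor signal quantified.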

[7] = target: Androgen receptor (Homo sapiens) (UniProt P10275); assay: qHTS assay to identify small molecule agonists of the androgen receptor (AR) signaling pathway (AID 743036; active = well fitted activation curve with a large enough effect in the signal ratio in the repeat runs, with a control signal flat, not every such curve was filed as active; the % refers to the signal ratio); conditions: HEK293 AR-UAS-bla GripTite, beta-lactamase FRET ratio, 16 h; series mostly up to 62.4 µM
In short: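 Activation was read as beta-lactamase FRET signal from LiveBLAzer B/G substrate, added for 2 h at room temperature. Before that, GeneBLAzer AR-UAS-bla GripTite (HEK293) cells had 16 h compound exposure at 37C.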

[8] = target: Androgen receptor (Homo sapiens) (UniProt P10275); assay: qHTS assay to identify small molecule agonists of the androgen receptor (AR) signaling pathway using the MDA cell line (AID 743040; note: nearly all actives have a fitted effect of over 20% in size); conditions: MDA-kb2 AR-luc cells, MMTV luciferase, 16 h, stronger effect = higher value; series mostly up to 70.3 µM
In short: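 Luminescence from ONE-Glo, read after 30 min at room temperature, reflects MMTV-driven luciferase in MDA-kb2 cells (AR- and GR-responsive). Treatment lasted 16 h at 37C, 0% CO2.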

[9] = target: Androgen receptor (Homo sapiens) (UniProt P10275); assay: qHTS assay to identify small molecule antagonists of the androgen receptor (AR) signaling pathway using the MDA cell line (AID 743042; note: nearly all actives have a fitted effect of over 55% in size); conditions: MDA-kb2 AR-luc, MMTV luciferase, R1881 antagonist, 16 h; series mostly up to 70.3 µM
In short: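 MDA-kb2 cells (human breast carcinoma, stably carrying an MMTV-luciferase reporter responsive to AR and GR) were plated at 3,000 cells/well and preincubated 5 hr at 37C, then given compound plus R1881 agonist for 16 h. ONE-Glo luminescence was read.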

[10] = qHTS assay to identify small molecule antagonists of the thyroid receptor (TR) signaling pathway - cell viability counter screen (AID 743064); conditions: GH3.TRE-Luc viability, CellTiter-Fluor, 24 h; series mostly up to 70.3 µM; note: nearly all actives have a fitted effect of over 50% in size; note: potency is the fitted concentration of half-maximal effect
In short: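 In-well cytotoxicity read by CellTiter-Fluor (30 min, 37 C) following 23.5 h exposure of GH3 cells bearing a TRE-luciferase sensor. Compounds were added alongside 1 nM (final) T3 to drive TR transactivation.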

Measured: Potency

Androgen receptor (Homo sapiens), sequence (P10275 whole entry, looked up): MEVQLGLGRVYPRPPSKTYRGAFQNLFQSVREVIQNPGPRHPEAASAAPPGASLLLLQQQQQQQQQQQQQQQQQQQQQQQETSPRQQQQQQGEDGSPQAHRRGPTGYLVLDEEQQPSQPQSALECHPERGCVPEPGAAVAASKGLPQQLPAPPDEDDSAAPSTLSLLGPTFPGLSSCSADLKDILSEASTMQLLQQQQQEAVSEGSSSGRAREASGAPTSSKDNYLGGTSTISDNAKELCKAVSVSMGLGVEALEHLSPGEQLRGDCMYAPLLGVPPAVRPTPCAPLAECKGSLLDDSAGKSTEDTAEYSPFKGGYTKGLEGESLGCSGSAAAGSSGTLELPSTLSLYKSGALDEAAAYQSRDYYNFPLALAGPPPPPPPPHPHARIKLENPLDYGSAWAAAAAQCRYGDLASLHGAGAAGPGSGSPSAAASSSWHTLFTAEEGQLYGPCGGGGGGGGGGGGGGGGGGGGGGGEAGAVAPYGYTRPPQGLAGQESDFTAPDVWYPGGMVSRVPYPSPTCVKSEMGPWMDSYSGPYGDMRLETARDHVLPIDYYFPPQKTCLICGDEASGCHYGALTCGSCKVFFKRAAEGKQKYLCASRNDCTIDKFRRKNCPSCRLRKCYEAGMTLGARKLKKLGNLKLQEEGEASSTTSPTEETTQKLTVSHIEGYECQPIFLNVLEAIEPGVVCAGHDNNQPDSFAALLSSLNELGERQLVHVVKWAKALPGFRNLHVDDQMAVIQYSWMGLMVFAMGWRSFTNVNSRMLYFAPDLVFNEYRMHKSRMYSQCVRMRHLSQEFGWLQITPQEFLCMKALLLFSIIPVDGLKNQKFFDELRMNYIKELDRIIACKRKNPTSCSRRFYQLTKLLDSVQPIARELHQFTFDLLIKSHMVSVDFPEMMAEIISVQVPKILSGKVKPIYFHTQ

CN(C)C(=O)COC(=O)Cc1ccc(OC(=O)c2ccc(N=C(N)N)cc2)cc1
inactive: [1] | [2] | [3] | [4] | [5] | [6]

Cc1ccc(C)cc1
inactive: [1] | [2] | [3] | [4] | [5] | [7] | [8] | [6] | [9]

OC[C@@H](O)[C@@H](O)CO
inactive: [1] | [2] | [3] | [4] | [5] | [6] | [10]

O=C(O)c1cccc(C(F)(F)F)c1
inactive: [1] | [2] | [3] | [4] | [5] | [6]

C#C[C@]1(O)CC[C@H]2[C@@H]3[C@H](C)CC4=C(CCC(=O)C4)[C@H]3CC[C@@]21C
inactive: [1] | [5] | [6]
active: [2] 10.6 µM | [3] 29.8 µM | [4] 21.1 µM

COC(=O)c1ccccc1C
inactive: [1] | [2] | [3] | [4] | [5] | [6] | [10]

CC(CCc1ccccc1)NCC(O)c1ccc(O)c(C(N)=O)c1 (stereo not drawn)
active: [10] 30.6 µM
inactive: [1] | [2] | [3] | [4] | [5] | [6]

CC(=O)CC(=O)Nc1ccc(S(=O)(=O)O)cc1
inactive: [1] | [2] | [3] | [4] | [5] | [6] | [10]

CC/C=C\CCCCCO
inactive: [1] | [2] | [3] | [4] | [5]

Oc1c(I)cc(Cl)c2cccnc12
active: [2] 18.8 µM and 15.3 µM | [3] 11.9 µM and 15.3 µM | [4] 16.8 µM and 19.3 µM
inactive and 17.3 µM (active): [5]
inactive: [1] | [7] | [8] | [6] | [9] | [10]

O=C(c1ccc(O)c(O)c1)c1ccc(O)cc1O
active: [2] 43.2 µM | [3] 21.6 µM | [4] 8.62 µM
inactive: [1] | [5] | [6]

CCOC(=O)Cn1cccc1-c1nc(-c2ccc(OC)cc2)c(-c2ccc(OC)cc2)s1
inactive: [1] | [2] | [3] | [4] | [5] | [8] | [6] | [9]

OCCN1CCN(CCCN2c3ccccc3Sc3ccc(C(F)(F)F)cc32)CC1
inactive: [1]
active: [2] 3.76 µM | [3] 1.68 µM | [4] 4.22 µM

NC(=S)NC(N)=S
inactive: [1] | [5] | [7] | [8] | [6] | [9] | [10]
active: [2] 61.1 µM | [3] 61.1 µM | [4] 68.6 µM

COc1cc(C)ccc1O
inactive: [1] | [2] | [3] | [4] | [5] | [6]

O=C(O)c1cc(-c2ccc(F)cc2F)ccc1O
inactive: [1] | [2] | [3] | [4] | [5]

[Cu+]
active: [2] 54.5 µM | [3] 54.5 µM | [4] 30.6 µM
inactive: [1] | [5] | [6]

COc1cc(/C=C/c2ccccc2)oc(=O)c1
inactive: [1] | [2] | [3] | [4] | [5] | [6]

CCCCCc1ccc(Cl)cc1
inactive: [1] | [2] | [3] | [4] | [5] | [6] | [10]

CC(C)(c1cc(Br)c(OCC(Br)CBr)c(Br)c1)c1cc(Br)c(OCC(Br)CBr)c(Br)c1 (stereo not drawn)
inactive: [1] | [2] | [3] | [4] | [5] | [6]

Cc1c(C)c2c(c(C)c1OC(=O)c1cccnc1)CC[C@@](C)(CCC[C@H](C)CCC[C@H](C)CCCC(C)C)O2
inactive: [1] | [2] | [3] | [4] | [5] | [6]

CC1=CCC(=C(C)C)CC1
inactive: [1] | [2] | [3] | [4] | [5] | [6]

CC1(C)[C@@H](O)CC[C@]2(C)[C@H]3C(=O)C=C4[C@@H]5C[C@@](C)(C(=O)O)CC[C@]5(C)CC[C@@]4(C)[C@]3(C)CC[C@@H]12
2.37 µM (active) and inactive: [4]
active: [10] 29.8 µM and 24.1 µM
5.96 µM (active) and inactive: [3]
inactive: [1] | [2] | [5] | [7] | [8] | [6] | [9]

NC[C@H]1O[C@H](O[C@H]2[C@H](O[C@@H]3O[C@H](CO)[C@@H](O)[C@H]3O)C(O)[C@H](N)C[C@@H]2N)[C@H](N)[C@@H](O)[C@@H]1O (stereo partly drawn)
inactive: [1] | [2] | [3] | [4] | [5] | [6] | [10]

CC1(C)CC(O)CC(C)(C)N1
inactive: [1] | [2] | [3] | [4] | [5] | [6]

O=C(O)c1cc(O)c2ccccc2c1O
inactive: [1] | [5]
active: [2] 6.11 µM | [3] 5.45 µM | [4] 6.11 µM

CC[C@H](C)COC(=O)/C=C/c1ccc(N=Cc2ccc(OC)cc2)cc1
inactive: [1]

CCC(C)n1ncn(-c2ccc(N3CCN(c4ccc(OC[C@H]5CO[C@](Cn6cncn6)(c6ccc(Cl)cc6Cl)O5)cc4)CC3)cc2)c1=O (stereo partly drawn)
inactive: [1] | [5] | [6]
active: [2] 0.596 µM | [3] 0.422 µM | [4] 0.596 µM

CCCCCCCC
inactive: [1] | [2] | [3] | [4] | [5] | [6] | [10]

CNC(=O)c1ccccc1Sc1ccc2c(/C=C/c3ccccn3)n[nH]c2c1
active: [2] 2.11 µM | [3] 2.37 µM | [4] 2.66 µM
inactive: [1] | [5]

C=C(CC)C(=O)c1ccc(OCC(=O)O)c(Cl)c1Cl
active: [2] 18.8 µM and 43 µM | [3] 26.6 µM and 48.2 µM | [4] 29.8 µM and 48.2 µM | [6] 54.1 µM | [10] 68.1 µM
inactive: [1] | [5]

O=[N+]([O-])c1cccc(C(F)(F)F)c1
inactive: [1] | [2] | [3] | [4] | [5] | [6] | [10]

CCCC1CCC(=O)CC1
inactive: [1] | [2] | [3] | [4] | [5]

C=CC(C)(CCC=C(C)C)OC=O (stereo not drawn)
inactive: [1] | [2] | [5] | [6] | [10]
active: [3] 24.3 µM | [4] 54.5 µM

O=c1[nH]c2ccccc2n1CCCN1CCN(C(c2ccccc2)c2ccccc2)CC1
active: [2] 5.96 µM | [3] 6.68 µM | [4] 8.41 µM | [10] 23.7 µM
inactive: [1] | [5] | [6]

COc1cc2nc(N3CCN(C(=O)c4ccco4)CC3)nc(N)c2cc1OC
inactive: [1]
active: [2] 10.6 µM | [3] 13.3 µM | [4] 13.3 µM

CC1(C)CCC[C@]2(C)[C@H]3CCO[C@]3(C)CC[C@@H]12
inactive: [1] | [2] | [3] | [4] | [5] | [6] | [10]

CCN1C(=O)c2ccccc2C1Nc1ccc(OCCN2CCCCC2)cc1 (stereo not drawn)
inactive: [1] | [3] | [5] | [7] | [8] | [9]
active: [2] 26.6 µM

CCCCCCC1CCCC(=O)O1 (stereo not drawn)
inactive: [1] | [2] | [3] | [4] | [5] | [10]

O=C1CCc2cc(OCCCCc3nnnn3C3CCCCC3)ccc2N1
inactive: [1] | [2] | [3] | [5]

O=C1OC2(c3ccc(O)cc3Oc3cc(O)ccc32)c2ccc(N=C=S)cc21
inactive: [1] | [2] | [3] | [5]

Clc1sc(Cl)c(Cl)c1Cl
inactive: [1] | [2] | [3] | [5] | [7] | [8] | [6] | [9] | [10]

O=C(Oc1ccccc1)Oc1ccccc1
inactive: [1] | [2] | [3] | [4] | [5] | [6] | [10]

CC(CO)Oc1ccccc1 (stereo not drawn)
inactive: [1] | [2] | [3] | [5] | [7] | [8] | [9] | [10]

OC[C@H]1O[C@H](O[C@H]2O[C@H](CO)[C@@H](O)[C@H](O)[C@H]2O)[C@H](O)[C@@H](O)[C@@H]1O
inactive: [1] | [2] | [3] | [5] | [8] | [6] | [9] | [10]

NC(=O)c1cccc([N+](=O)[O-])c1
inactive: [1] | [2] | [3] | [5] | [8] | [9] | [10]

O=C1CCc2ccc(OCCCCN3CCN(c4cccc(Cl)c4Cl)CC3)cc2N1
active: [2] 5.96 µM | [3] 5.31 µM | [4] 6.68 µM | [10] 11.9 µM
inactive: [1] | [5] | [6]

CCC(=O)OC(=O)CC
inactive: [1] | [2] | [3] | [4] | [5] | [6] | [10]

CC(=O)[C@H]1CC[C@H]2[C@@H]3CCC4=CC(=O)CC[C@]4(C)[C@H]3CC[C@]12C
active: [1] 3.87 µM | [2] 6.68 µM and 13.6 µM and 7.7 µM | [3] 9.44 µM and 6.82 µM and 6.86 µM | [4] 9.44 µM and 12.1 µM and 12.2 µM | [10] 60.8 µM
inactive: [6]
inactive and 43.6 µM (active): [5]
